Assay results: PubChem BioAssay (NCI)
The panel holds about 83,000 compounds, 20% with a hit somewhere; the sample as a whole holds those more often.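 Results are percent growth after 48 hours of single-concentration exposure. 100 means growth as in untreated cells, lower positive values show inhibition; negative values down to -100 show cell death.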 Values without a mark were called inactive. The source made the active and inactive calls. Rule for the calls: active = growth percent below 10; inactive = the rest.

Columns and labels:
Experiment in all cases: NCI-60 one-dose screen, 48 h (100 = growth as untreated, 0 = no growth, -100 = all killed)
Conditions in all cases: 10 µM unless noted
SR leukemia = test system: SR leukemia
OVCAR-8 ovarian = test system: OVCAR-8 ovarian
OVCAR-5 ovarian = test system: OVCAR-5 ovarian
OVCAR-4 ovarian = test system: OVCAR-4 ovarian
SK-OV-3 ovarian = test system: SK-OV-3 ovarian
OVCAR-3 ovarian = test system: OVCAR-3 ovarian
HS 578T breast = test system: HS 578T breast
NCI/ADR-RES ovarian = test system: NCI/ADR-RES ovarian
T-47D breast = test system: T-47D breast
BT-549 breast = test system: BT-549 breast
MDA-MB-435 melanoma = test system: MDA-MB-435 melanoma
SW-620 colon = test system: SW-620 colon
MCF7 breast = test system: MCF7 breast
HCT-116 colon = test system: HCT-116 colon
HCC-2998 colon = test system: HCC-2998 colon
KM12 colon = test system: KM12 colon
IGROV1 ovarian = test system: IGROV1 ovarian
RPMI-8226 leukemia = test system: RPMI-8226 leukemia

SMILES	growth (SR leukemia)	growth (OVCAR-8 ovarian)	growth (OVCAR-5 ovarian)	growth (OVCAR-4 ovarian)	growth (SK-OV-3 ovarian)	growth (OVCAR-3 ovarian)	growth (HS 578T breast)	growth (NCI/ADR-RES ovarian)	growth (T-47D breast)	growth (BT-549 breast)	growth (MDA-MB-435 melanoma)	growth (SW-620 colon)	growth (MCF7 breast)	growth (HCT-116 colon)	growth (HCC-2998 colon)	growth (KM12 colon)	growth (IGROV1 ovarian)	growth (RPMI-8226 leukemia)
NC(C(=O)O)C(O)c1ccc(OCc2ccccc2)c(OCc2ccccc2)c1 (configuration not stated)	92.3%	99.6%	101%	107%	103%	106%	93.4%	93.3%	88.1%	95%	102%	97%	87.3%	101%	115%	100%	–	–
CCN(C(=O)c1cc2ncccc2[nH]1)[C@H]1CCC[C@@H](NCc2cccc(F)c2)C1	99.6%	103%	81.6%	–	103%	95.7%	109%	89.1%	78.1%	104%	97.4%	98.5%	95.7%	111%	91.6%	97.3%	91.1%	–
CCC(c1ccc(OC)cc1)C(CC)c1ccc(O)c(CN2CCCC2)c1 (configuration not stated)	-43% (active)	36.7%	63%	31.7%	34.5%	20.3%	12.4%	18.7%	-33% (active)	2.58% (active)	–	0.333% (active)	-44.4% (active)	35.9%	-83% (active)	27.9%	–	–
ClC1=C(Cl)C(Cl)=C(Cl)C1=Cc1ccc(Cl)cc1Cl	2.92% (active)	2.92% (active)	8.75% (active)	5.94% (active)	38.5%	-83.7% (active)	11.6%	-34.8% (active)	-0.12% (active)	-26.3% (active)	-52.4% (active)	-43.9% (active)	4.25% (active)	-55.5% (active)	-89.7% (active)	-78.9% (active)	7.32% (active)	–
C/C(=C\c1csc(C)n1)[C@@H]1C[C@@H]2O[C@]2(C)CCC[C@H](C)[C@H](O)[C@@H](C)C(=O)C(C)(C)[C@@H](O)CC(=O)N1	-39.1% (active)	-74% (active)	-6.81% (active)	14.8%	-8.54% (active)	-100% (active)	-61.7% (active)	-70.2% (active)	-21.8% (active)	-45.3% (active)	-79.7% (active)	-98.6% (active)	-82.1% (active)	-79.1% (active)	–	-99.2% (active)	-85.5% (active)	–
Cc1ccnc2nc(C(=O)OCC(=O)Nc3ccc(-c4ccccc4)cc3)nn12	53.3%	102%	96%	95%	116%	112%	125%	98.3%	111%	96.3%	107%	109%	105%	96%	105%	119%	-5.67% (active)	–
COc1ccc([N+](=O)[O-])c(/C=C/C(=O)c2ccccn2)c1	26.5%	–	90.5%	–	96%	86.1%	91.4%	–	91.8%	94.2%	94.5%	16.9%	67%	1.9% (active)	120%	84.5%	60.8%	52.6%
COc1cc2c(cc1OCCCCn1c(-c3cc(=O)c4ccccc4o3)nc3ccccc31)N=C[C@@H]1CCCN1C2=O	39.8%	106%	111%	108%	109%	–	116%	110%	79.4%	101%	94.9%	86.6%	72.6%	101%	128%	105%	-16.3% (active)	–
COc1ncc(-c2ccc3ncnc(Nc4cccc(Cl)c4)c3c2)cc1N(S(C)(=O)=O)S(C)(=O)=O	92.6%	73.8%	43.2%	77.3%	52.2%	54.9%	49.7%	72.7%	18.5%	78.1%	77.7%	75.7%	27.7%	81.2%	76.4%	81.1%	-28.6% (active)	–
CC/C(=C(\c1ccc(O)cc1)c1ccc(OCCN(C)CCN(C)C(=O)CCC(=O)c2c(C)[nH]c(/C=C3\N=C(c4ccc[nH]4)C=C3OC)c2C)cc1)c1ccccc1	58.6%	89.9%	99.6%	–	111%	89.1%	83.6%	79.8%	69.3%	103%	63.8%	66.2%	34.3%	65.2%	92.2%	42.4%	81.6%	–
Cc1cc(C)c(NC(=O)c2sc3nc4c(cc3c2N)CN(Cc2ccccc2)CC4)c(C)c1	10.1%	46.6%	57.1%	31.6%	23.9%	-3.04% (active)	21%	18.5%	27.4%	52.2%	-18.6% (active)	23.7%	17.6%	22.6%	62.3%	19.4%	24.1%	–
COc1cc(C2C3=C(COC3=O)Nc3c2ccc2c3CCCC2)cc2c1OCO2 (configuration not stated)	7.47% (active)	15.9%	42.8%	38%	-8.93% (active)	-53.1% (active)	81.8%	3.82% (active)	73.5%	9.86% (active)	–	23.1%	16.3%	0.327% (active)	5.11% (active)	-34.8% (active)	44.7%	–
CCN(Cc1ccc(CN(CC)C(=O)C(Cl)(Cl)Cl)cc1)C(=O)C(Cl)(Cl)Cl	32.8%	89.6%	101%	74.7%	91.2%	74.4%	89.7%	86.6%	78.2%	78.3%	83.7%	89%	89.2%	56.4%	92.4%	81.5%	94.9%	–
COc1ccc(C2=CC(c3ccc(Oc4ccnc5cc(Cl)ccc45)c(OC)c3)c3c(nc(OC)[nH]c3=O)N2)cc1 (configuration not stated)	13.4%	–	115%	63.9%	102%	58%	97.1%	71.1%	53.8%	39.5%	71.3%	50.2%	35.7%	35.8%	84.3%	65.5%	86.6%	28.8%
Nc1c(C(=O)Nc2cccc([N+](=O)[O-])c2)sc2nc3c(cc12)C(O)CCC3 (configuration not stated)	21%	82.3%	78.7%	80.2%	46.3%	33.1%	71.8%	47.8%	–	58.1%	-22.9% (active)	37.9%	15.2%	24.1%	87.6%	33.4%	52.5%	–
Cc1c(C(=O)NCc2ccccc2)[n+](=O)c2cc(F)ccc2n1[O-]	70.6%	116%	103%	98%	109%	93.2%	148%	105%	107%	121%	93.5%	107%	97.1%	97.9%	88.4%	111%	-26.7% (active)	–
Nc1c(C(=O)Nc2c(Cl)cccc2Cl)sc2nc3c(cc12)CCCCC3	16.7%	51.8%	79.8%	–	56.6%	52.8%	59%	53.5%	57.7%	52.6%	9.69% (active)	46.1%	18.4%	62.3%	57%	53.6%	73%	–
OCc1c(-c2ccccc2)nc2sccn12	103%	67.5%	109%	103%	110%	116%	77.7%	105%	104%	–	114%	98.3%	103%	104%	–	97.6%	88.2%	–
